The record followed here is the supplement of paper PMC10338343.

± gives the standard deviation.

This test relates to EfPiwi piRISC loaded with L1MC piRNA (26 nt). In words: pre-steady-state target cleavage rate (min^-1); auxiliary factor: 500 nM Ephydatia muelleri Gtsf1; guide: L1MC piRNA 5'p-UAACUAAAUACUAUGCAAGCUGUAGG; MIWI and MILI are mouse PIWI proteins and EfPiwi is from a freshwater sponge; tags in brackets are library labels; higher = faster piRNA-guided slicing of the target. As for the experimental part: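 Cleave-'n-Seq: a library of target RNAs (target site in constant flanks) at […] was incubated with 1 nM active freshwater sponge Ephydatia fluviatilis Piwi piRISC (synthetic 5'-monophosphorylated piRNA guide) with or without 500 nM EmGtsf1 at 33 °C for 1 min to 16 h. Uncleaved targets were sequenced and the pooled three trials fitted to a burst-and-steady-state model to give the pre-steady-state cleavage rate (min^-1). Sequence is the target site only. Fits with R² ≤ 0 are excluded.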
As for UCCUCCUUCAGCUUGCAUAGUAUUUUGUUA, the “pre-steady-state target cleavage rate” value was found to be 0.00463 ± 0.0027.

Regarding UCCUCCUUGAGCUUGCAUAGUAUUUACAAA, the “pre-steady-state target cleavage rate” value worked out at 0.00316 ± 0.0022. In the case of UCCUGGAUCAGCAUGCAUAGUAUUUAGUUA, the “pre-steady-state target cleavage rate” value stood at 0.12 ± 0.026. As to UCCUGGAAGUGCUUGCAUAGUAUUUAGAAA, the “pre-steady-state target cleavage rate” value was 0.00379 ± 0.0018. On to UCCUGGAUGUGCUUACAUAGUAUUUAGUUA, for which the “pre-steady-state target cleavage rate” value came to 0.0113 ± 0.0041. Take UCCUGCUACAGCUUGCAUAGUAAAAAGUAA: the “pre-steady-state target cleavage rate” value turned out to be 0.00322 ± 0.0027. Regarding UCCUGCUACAGCUUGCAUAGUAUCUAGUUA, the “pre-steady-state target cleavage rate” value was 0.00723 ± 0.0019.

Turning to UCCUGGAUGUCGAACGUAUCUAUUUAUGUUA, the “pre-steady-state target cleavage rate” value is less than 0.0001. As to UCCUGCUACAGCUAGCAUAGUAUUUAGUUA, the “pre-steady-state target cleavage rate” value turned out to be 0.0287 ± 0.0081. The figure for UCCUGGAACAGCUUGCAUAGUAUUUAGUGA is 0.00437 ± 0.002.

On to UCCUGCAACAGCUUGCAUAGUAUUUUCAAA, for which the “pre-steady-state target cleavage rate” value was found to be 0.00269 ± 0.0017.

Regarding UCCUGCUAGUCCUUGCAUAGUAUUUAGAAA, the “pre-steady-state target cleavage rate” value is 0.00294 ± 0.0025. For the sequence UCCUGCUACAGCUUGGAUAGUAUUUAGUUA, the “pre-steady-state target cleavage rate” value was 0.017 ± 0.0041. With UCCUCCUUCAGCUUGCAUAGAAUUUAGUUA the figure was 0.00469 ± 0.0021; with UCCUGGAUGAGUUUGCAUAGUAUUUAGUUA, 0.0219 ± 0.006; with UCCUGGAUCAGCUUGCAUAGUUUUUAGUAA, 0.00477 ± 0.0025. The figure for UCCUCCUACAGCUUCCAUAGUAUAUAGUUA is 0.00246 ± 0.0022; for UCCUCCUUCAGCUUGCAUAGUAAUUAGUUA it is 0.0731 ± 0.025. With UCCUCCUUCAGCUUGCAUAGUAUUUAGAAA the figure was 0.00603 ± 0.0031; with UCCUGCAACAGCUUGCAUUGUAUUUAGUUA, 0.0331 ± 0.0081; with UCCUCCUACAGCUUGCAUAGUAUAAACAAA, 0.00398 ± 0.0028. For UCCUGCUAUCAGCUUGCAUAGUAUUUAGUUA, the “pre-steady-state target cleavage rate” value stood at 0.0613 ± 0.015. For the sequence UCCUGGAACAGCUUCCAUAGUAUUUAGUUA, the “pre-steady-state target cleavage rate” value was 0.00225 ± 0.0021. On to UCCUCCUACAGCUUGCAUAGUAUAUACUUA, for which the “pre-steady-state target cleavage rate” value came out at 0.00304 ± 0.0025.

As to UCCUGGAACAGCUUGCUUAGUAAUUAGUUA, the “pre-steady-state target cleavage rate” value came to 0.00639 ± 0.0027. The figure for UCCUGGAAGAGCAUGCAUAGUAUUUAGUUA is 0.0132 ± 0.004. Regarding UCCUCCUACAAGCUUGCAUAGUAUUUAGUUA, the “pre-steady-state target cleavage rate” value was determined as 0.0104 ± 0.0039.

Regarding UCCUCCUUCAGCUUGCAUAGUAUUUACUUA, the “pre-steady-state target cleavage rate” value is 0.00514 ± 0.0032. The figure for UCCUCCAACAGCUUGCAUAGUAUUAAGUUA is 0.00502 ± 0.002.

Take UCCUGGAUGAGCUUGCAAAGUAUUUAGUUA: the “pre-steady-state target cleavage rate” value stood at 0.0322 ± 0.0094. With UCCUGGAUGUCCUGGCAUAGUAUUUAGUUA, the “pre-steady-state target cleavage rate” value is 0.0055 ± 0.0047. In the case of UCCUGGAUGAGCAAGCAUAGUAUUUAGUUA, the “pre-steady-state target cleavage rate” value came out at 0.0118 ± 0.0048.

As to UCCUGGAACAGGUUGCAUACUAUUUAGUUA, the “pre-steady-state target cleavage rate” value worked out at 0.00367 ± 0.0017. With UCCUCCAACAGCUUGCAAAGUAUUUAGUUA the figure was 0.0132 ± 0.0038; with UCCUGGAACAGCUUGCAUAGUAUUGAGUUA, 0.00624 ± 0.0022; with UCCUGGUACAGCUAGCAUAGUAUUUAGAAA, 0.00319 ± 0.0022. The figure for UCCUGCUACAGCUUGCAUAGAUUUUAGUAA is 0.0033 ± 0.0022. Take UCCUGGUACUGCUUGCAUAGUAAUUAGUUA: the “pre-steady-state target cleavage rate” value was found to be 0.114 ± 0.043.

UCCUGCUACAGCUUGCAUAGUUUUUUGUUA: the “pre-steady-state target cleavage rate” value stood at 0.00384 ± 0.0021. With UCCUGGAUGUGCUUGCAUAGUAUUUAAGUUA the figure was 0.0404 ± 0.015.
